PubChem BioAssay (NCI)
The panel holds about 83,000 compounds, 20% with a hit somewhere; the sample as a whole holds those more often.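 Note: values are percent growth. 100 is the growth of untreated cells, values between 100 and 0 indicate rising inhibition; between -100 and 0 indicates cell death.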 Calls of active or inactive are those of the source. How the source made its calls: active means growth percent below 10; inactive means the rest.

How the values were obtained:
Experiment in all cases: NCI-60 one-dose screen, 48 h (100 = growth as untreated, 0 = no growth, -100 = all killed)
Details in all cases: 10 µM unless noted
[1] = tested on: MOLT-4 leukemia
[2] = tested on: SR leukemia
[3] = tested on: RPMI-8226 leukemia
[4] = tested on: OVCAR-8 ovarian
[5] = tested on: OVCAR-5 ovarian
[6] = tested on: OVCAR-4 ovarian
[7] = tested on: SK-OV-3 ovarian
[8] = tested on: IGROV1 ovarian
[9] = tested on: OVCAR-3 ovarian
[10] = tested on: HS 578T breast

Measured: growth

O=C1N[C@@H]2[C@@H](O)[C@@H](O)[C@H](O)C[C@H]2c2cc3c(c(O)c21)OCO3
active: [1] -6.14% | [2] 6.14% | [3] -24.2% | [4] -7.71% | [5] -13.4% | [6] -23.7% | [7] -11.2% | [8] -7.85% | [9] -10.8% | [10] -14.2%

O=C([O][Hg][CH2]C1OCCOC1[CH2][Hg][O]C(=O)c1ccccc1)c1ccccc1 (stereo not given)
active: [1] -8.85% | [2] 2.54% | [6] -89.2% | [9] -98.2%
inactive: [3] 12.3% | [4] 90% | [5] 112% | [7] 122% | [8] 46.3% | [10] 113%

COC(=O)[C@H](Cc1c[nH]c2ccccc12)NC(=O)[C@@H](OC)[C@@H]1Cc2cc3cc(OC4CC(OC5CC(O)C(O)C(C)O5)C(O)C(C)O4)c(C)c(O)c3c(O)c2C(=O)[C@H]1OC1CC(OC2CC(OC3CC(C)(O)C(O)C(C)O3)C(O)C(C)O2)C(O)C(C)O1 (stereo not given in full)
inactive: [4] 11% | [5] 15.3% | [7] 18.2% | [8] 23.4%
active: [1] 0.755% | [2] 4.93% | [3] -5.61% | [6] 0.345% | [9] 4.79% | [10] -13.6%

Nc1ccc(Cl)cc1
inactive: [1] 94.3% | [2] 102% | [3] 98.9% | [4] 97.4% | [5] 100% | [6] 106% | [7] 92% | [8] 105% | [9] 112% | [10] 98.9%

CCCCC1(CCC)C(=O)NC(=S)NC1=O
inactive: [1] 96.8% | [2] 126% | [3] 104% | [4] 128% | [5] 102% | [6] 95.9% | [7] 109% | [8] 87.9% | [9] 93.3% | [10] 111%

COc1cc2ncnc(Nc3ccc(F)c(Cl)c3)c2cc1OCC(=O)N1CCN(C)CC1
inactive: [1] 81.2% | [2] 74.5% | [3] 90.5% | [4] 90% | [5] 78.4% | [6] 79.5% | [7] 13.7% | [8] 48.2% | [9] 78.2% | [10] 93.4%

Cc1sc2c(c1C)C(c1ccc(Cl)cc1)=N[C@@H](CC(=O)OC(C)(C)C)c1nnc(C)n1-2
inactive: [1] 48.3% | [2] 19.2% | [3] 23.5% | [4] 53% | [5] 45.4% | [6] 42.6% | [7] 39.3% | [8] 31.4% | [9] 20%
active: [10] -4.04%

C/C(=C\c1ccn(-c2ccc(N)cc2)n1)[C@@H]1C[C@@H]2O[C@]2(C)CCC[C@H](C)[C@H](O)[C@@H](C)C(=O)C(C)(C)[C@@H](O)CC(=O)O1
active: [9] 2%
inactive: [1] 13.3% | [2] 19% | [3] 15.6% | [4] 29.5% | [5] 32.9% | [6] 67.4% | [7] 45.1% | [8] 40.3% | [10] 17.8%

O=C(CC1(O)C(=O)Nc2ccc(Cl)cc21)c1ccc(C(=O)NCC2CCC3(CC2)OOC2(CCCCC2)OO3)cc1 (stereo not given)
inactive: [5] 47.4% | [6] 14.4% | [7] 57.2% | [10] 16.1%
active: [1] -39.9% | [2] -48.2% | [3] -42.4% | [4] 3.83% | [8] -18.6% | [9] -76.8%

N/C(=N\N=C\c1ccc(-c2ccccc2)cc1)N[N+](=O)[O-]
inactive: [3] 20.1% | [4] 42.6% | [5] 56.9% | [6] 61.5% | [7] 35.4% | [8] 34.6% | [10] 44.3%
active: [1] 5.54% | [2] 5.79% | [9] -19.8%

c1ccc(Nc2nc(-c3ccccc3)c[se]2)cc1
inactive: [1] 76.2% | [2] 79.6% | [3] 86.6% | [4] 96.3% | [5] 96.7% | [6] 75.6% | [7] 86.4% | [8] 68.8% | [9] 93.5% | [10] 89.6%

COc1cc([C@@H]2c3cc4c(cc3[C@H](OC(C)=O)[C@H]3COC(=O)[C@@H]23)OCO4)cc(OC)c1OC
active: [4] 6.28% | [7] -10.2% | [10] 7.08%
inactive: [1] 16.4% | [2] 15.6% | [3] 23.6% | [5] 26.4% | [6] 29.9% | [8] 16.8% | [9] 13.2%
